Results on 19 compounds are retold here after PubChem BioAssay (EPA / NIEHS).

Calls of active or inactive are those of the source. Rule for the calls: active = hit-call score of the fitted dose curve at least 0.9, where 1 is the maximum; inactive = score below 0.9.

For orientation: AC50 means the midpoint of the concentration-response curve, whichever way the signal moves.

Common to all, as to details: primary human HUVEC with PBMC; actives raise or lower the signal
Read-out in assay [1]: Interleukin-1 alpha (IL1a), IL1A (gene 3552)
The experiment in a line: BSK_LPS_IL1a: BioMAP Diversity Plus: LPS Assay for Interleukin-1 alpha (IL1a) Biomarker Activity (AID 2283080). The method in brief:
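Human umbilical vein endothelial cells co-cultured with peripheral blood mononuclear cells were LPS-stimulated and exposed to test chemicals for 24 h. IL-1 alpha was quantified by ELISA, with bidirectional curve fitting against DMSO as the negative control and baseline.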

Read-out in assay [2]: Monocyte Chemoattractant Protein-1 (MCP1), CCL2 (gene 6347)
As to the kind of experiment: BSK_LPS_MCP1: BioMAP Diversity Plus: LPS Assay for Monocyte Chemoattractant Protein-1 (MCP1) Biomarker Activity (AID 2283081).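 For AC50: secreted MCP-1 protein quantified by ELISA in culture supernatant.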 The method in brief:
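HUVEC plus PBMC co-culture (human primary cells, LPS system) exposed to test chemical for 24 h; MCP-1 measured by ELISA. Bidirectional curve fitting against DMSO baseline; parallel SRB total-protein staining flags overt cytotoxicity.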

Assay [3] in a line: BSK_LPS_PGE2: BioMAP Diversity Plus: LPS Assay for Prostaglandin E2 (PGE2) Biomarker Activity (AID 2283082).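 For AC50: secreted prostaglandin E2 measured by ELISA in LPS-stimulated co-culture.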 The method in brief:
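Compounds were added to the LPS co-culture of endothelium and PBMC, and PGE2 was measured by ELISA after 24 h. Responses in either direction were fitted with DMSO as baseline.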

Read-out in assay [4]: Macrophage colony-stimulating factor (MCSF), CSF1 (gene 1435)
The experiment in a line: BSK_LPS_MCSF: BioMAP Diversity Plus: LPS Assay for Macrophage colony-stimulating factor (MCSF) Biomarker Activity (AID 2283083). The method in brief:
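Human umbilical vein endothelial cells co-cultured with peripheral blood mononuclear cells were exposed to compound for 24 h. M-CSF levels were measured by ELISA, and bidirectional curve fitting used DMSO as the negative control and baseline.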

Read-out in assay [5]: Tissue Factor, F3 (gene 2152)
The experiment in a line: BSK_LPS_TissueFactor: BioMAP Diversity Plus: LPS Assay for Tissue Factor Biomarker Activity (AID 2283084). Put shortly: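 Human umbilical vein endothelial cells co-cultured with peripheral blood mononuclear cells were dosed and stimulated with LPS. Cell-surface CD142 was quantified by ELISA at 24 h. Activity was fitted bidirectionally against DMSO baseline.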

Read-out in assay [6]: Tumor necrosis factor (Homo sapiens) (UniProt P01375)
The experiment in a line: BSK_LPS_TNFa: BioMAP Diversity Plus: LPS Assay for Tumour Necrosis Factor alpha (TNFa) Biomarker Activity (AID 2283085).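 For AC50: TNFa protein level quantified by ELISA in the co-culture.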 Put shortly:
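Cells (umbilical vein endothelium plus peripheral blood mononuclear cells) were dosed with chemical, incubated 24 h, then TNFa was quantified by ELISA; values derive from bidirectional fitting with DMSO as baseline.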

Read-out in assay [7]: Vascular cell adhesion molecule 1 (VCAM1), VCAM1 (gene 7412)
The experiment in a line: BSK_LPS_VCAM1: BioMAP Diversity Plus: LPS Assay for Vascular cell adhesion molecule 1 (VCAM1) Biomarker Activity (AID 2283086). Put shortly:
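Cells are dosed in an LPS-stimulated endothelial/mononuclear co-culture and, after 24 h, VCAM-1 is quantified by ELISA. Activity in either direction is fitted relative to the DMSO negative control.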

Read-out in the next assay: CD40, CD40 (gene 958)
The experiment in a line: BSK_SAg_CD40: BioMAP Diversity Plus: SAg Assay for CD40 Biomarker Activity (AID 2283088). The method in brief:
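Human umbilical vein endothelial cells co-cultured with PBMC; CD40 levels measured by ELISA with fluorescence read-out 24 h after chemical dosing. Gain or loss of signal fitted bidirectionally against DMSO baseline.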

Read-out in another assay: CD69, CD69 (gene 969)
As to the kind of experiment: BSK_SAg_CD69: BioMAP Diversity Plus: SAg Assay for CD69 Biomarker Activity (AID 2283089).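 For AC50: cell surface CD69 protein quantified by ELISA with fluorescence detection.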 Put shortly: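 Values derive from bidirectional fitting relative to DMSO vehicle. Cells: umbilical vein endothelium plus peripheral blood mononuclear cells, treated 24 h before fluorescent ELISA for CD69.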

Tumor necrosis factor (Homo sapiens), sequence (P01375 whole entry, looked up): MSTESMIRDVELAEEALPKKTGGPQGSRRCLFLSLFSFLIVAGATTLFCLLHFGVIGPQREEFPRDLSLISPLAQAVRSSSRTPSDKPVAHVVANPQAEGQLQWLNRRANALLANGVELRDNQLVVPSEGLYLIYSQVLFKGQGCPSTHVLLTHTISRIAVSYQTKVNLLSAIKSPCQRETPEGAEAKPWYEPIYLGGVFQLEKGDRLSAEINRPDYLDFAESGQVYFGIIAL

On to `CCc1cccc(CC)c1N(COC)C(=O)CCl`, for which the AC50 in [1] is 1.06 µM (active); in assay [4], 13.6 µM (active); in [6], 1.31 µM (active); in assay [7] it was 26.9 µM (active); with CD40, CD40 (gene 958), 20 µM (active); with CD69, CD69 (gene 969), 15.4 µM (active). Also, the result in [2], in assay [3] and in assay [5] was inactive.

In the case of `CCCCOC(=O)c1ccccc1C(=O)O`, the result in assay [1], in [2], in [3], in assay [4], in assay [5] and in [6] was inactive. Besides, the outcome in assay [7] was “inactive”; in the assay with CD40, CD40 (gene 958) it was “inactive”; in the assay with CD69, CD69 (gene 969), “inactive”.

With `CCOP(=O)(SC(C)CC)N1CCSC1=O` (configuration not stated), the outcome in assay [1], in assay [2], in assay [3], in assay [4], in [5] and in assay [6] was inactive. Besides, the outcome in assay [7] is “inactive”; with CD40, CD40 (gene 958), “inactive”; with CD69, CD69 (gene 969) it was “inactive”.

Take `COc1ccc(C(=CC(=O)N2CCOCC2)c2ccc(Cl)cc2)cc1OC`: the result in assay [1], in [3], in [5] and in assay [7] was inactive. The AC50 was 1.25 µM (active) in [2]; 12.8 µM (active) in assay [4]; 1.4 µM (active) in assay [6]; 6.93 µM (active) with CD40, CD40 (gene 958); 4.3 µM (active) in the assay with CD69, CD69 (gene 969).

Take `CCOP(=S)(OCC)Oc1ccc2c(C)c(Cl)c(=O)oc2c1`: the result in [1], in assay [2], in assay [3], in assay [4], in [5] and in [6] was inactive. The outcome in [7] was “inactive”; with CD40, CD40 (gene 958), “inactive”; in the assay with CD69, CD69 (gene 969), “inactive”.

Consider `Nc1c(Cl)cc([N+](=O)[O-])cc1Cl`, for which the result in assay [1], in assay [2], in assay [3], in assay [4], in assay [5] and in assay [6] was inactive. For the same compound, the outcome in [7] was “inactive”; with CD40, CD40 (gene 958) it was “inactive”; with CD69, CD69 (gene 969), “inactive”.

`CC(=NC#N)N(C)Cc1ccc(Cl)nc1`: the result in assay [1], in assay [2], in assay [3], in assay [4], in assay [5] and in assay [6] was inactive. For the same compound, the outcome in assay [7] was “inactive”; with CD40, CD40 (gene 958), “inactive”; with CD69, CD69 (gene 969), “inactive”.

Take `CCCSP(=O)(OCC)Oc1ccc(Br)cc1Cl` (configuration not stated): the result in assay [1], in [2], in assay [3], in assay [4] and in assay [5] was inactive. Besides, the AC50 is 35.3 µM (active) in assay [6]; 31.9 µM (active) with CD40, CD40 (gene 958); 27.8 µM (active) with CD69, CD69 (gene 969).

With `Cc1ccn2nc(S(=O)(=O)Nc3c(F)cccc3F)nc2n1`, the outcome in assay [1], in [2], in assay [3], in assay [4], in assay [5] and in [6] was inactive. Besides, the outcome in assay [7] was “inactive”; with CD40, CD40 (gene 958) it was “inactive”; in the assay with CD69, CD69 (gene 969) it was “inactive”.

For the compound `C#CCC1=C(C)C(OC(=O)C2C(C=C(C)C)C2(C)C)CC1=O` (configuration not stated), the AC50 was 31.9 µM (active) in assay [1]; 33.4 µM (active) in assay [2]; 3.87 µM (active) in assay [3]; 23.4 µM (active) in assay [4]; 32.9 µM (active) in assay [6]; 14.8 µM (active) in [7]. Also, the AC50 is 26.5 µM (active) in the assay with CD40, CD40 (gene 958) and 29.8 µM (active) in the assay with CD69, CD69 (gene 969). Further, the outcome in assay [5] was inactive.

As for `N#CSCSC#N`, the AC50 in [1] is 5.46 µM (active); in assay [2], 10.6 µM (active); in [3], 5.66 µM (active); in assay [4], 5.23 µM (active); in [6], 3.89 µM (active); in assay [7], 5.56 µM (active). Besides, the AC50 is 7.73 µM (active) in the assay with CD40, CD40 (gene 958) and 7.16 µM (active) with CD69, CD69 (gene 969). Also, in assay [5], the outcome was inactive.

For the compound `CC(COc1ccc(Oc2ccccc2)cc1)Oc1ccccn1` (configuration not stated), the outcome in assay [1] was “inactive”; in assay [2], “inactive”; in assay [4] it was “inactive”; in assay [5], “inactive”; in assay [6], “inactive”; with CD40, CD40 (gene 958), “inactive”. In the assay with CD69, CD69 (gene 969), the result was inactive. In addition, the AC50 in assay [3] was 3.97 µM (active); in assay [7] it was 0.843 µM (active).

Take `CCC(=NOC/C=C/Cl)C1=C(O)CC(C2CCOCC2)CC1=O` (configuration not stated): the result in assay [1], in assay [2], in assay [3], in [4], in [5] and in [6] was inactive. The outcome in assay [7] is “inactive”; with CD40, CD40 (gene 958), “inactive”; with CD69, CD69 (gene 969), “inactive”.

Consider `COP(=O)(OC)C(O)C(Cl)(Cl)Cl` (configuration not stated), for which the outcome in assay [1], in [2], in assay [4], in [5], in assay [6] and in assay [7] was inactive. The outcome is “inactive” with CD40, CD40 (gene 958) and “inactive” with CD69, CD69 (gene 969).

Consider `CSc1nc(NC(C)C)nc(NC(C)C)n1`, for which the result in assay [1], in assay [2], in assay [3], in [4], in assay [5] and in assay [7] was inactive. Moreover, the outcome was “inactive” in the assay with CD40, CD40 (gene 958) and “inactive” with CD69, CD69 (gene 969). Besides, in [6], the AC50 was 4.47 µM (active).

`CCOP(=S)(OCC)Oc1ccc([N+](=O)[O-])cc1`: the outcome is “inactive” in [1]; “inactive” in [5]; “inactive” in assay [6]; “inactive” with CD40, CD40 (gene 958). The AC50 in assay [3] was 20 µM (active); in [4] it was 20 µM (active); in [7], 20 µM (active); with CD69, CD69 (gene 969) it was 32.4 µM (active).

As for `CC1=NNC(=O)N(/N=C/c2cccnc2)C1`, the outcome in assay [1], in assay [2], in assay [3], in assay [4], in assay [5] and in assay [6] was inactive. Besides, the outcome in assay [7] was “inactive”; in the assay with CD40, CD40 (gene 958), “inactive”; in the assay with CD69, CD69 (gene 969), “inactive”.

With `CC1(C(=O)Nc2ccc(O)c(Cl)c2Cl)CCCCC1`, the result in assay [1], in assay [2], in [4], in [5], in [6] and in [7] was inactive. In addition, the outcome with CD40, CD40 (gene 958) was “inactive”; with CD69, CD69 (gene 969), “inactive”. Besides, the AC50 in [3] was 5.46 µM (active).

As to `CCCOc1nn(C(=O)NS(=O)(=O)c2ccccc2C(=O)OC)c(=O)n1C`, the outcome in assay [1], in assay [2], in assay [3], in [4], in assay [5] and in assay [6] was inactive. The outcome with CD40, CD40 (gene 958) was “inactive”; in the assay with CD69, CD69 (gene 969), “inactive”.
